# Reference: PubChem BioAssay AID1851 (National Center for Advancing Translational Sciences (NCATS), 2009)
# The whole screen tested about 16,000 compounds, of which about 5,100 (32%) were called active. Not shown: some 25% with an inconclusive outcome. Calls follow the shape of the dose curve; as a rule, active = well fitted curve in the direction sought with a large enough effect; inconclusive = small, poorly fitted or top-dose-only effect, or effect the other way; inactive = no such curve, though single readings can be large or run the other way. The list shows a part of the results. Peptide text beside a SMILES is read from it.
# Target: Cytochrome P450 3A4 (Homo sapiens) (UniProt P08684)
# Sequence (P08684 whole entry, looked up): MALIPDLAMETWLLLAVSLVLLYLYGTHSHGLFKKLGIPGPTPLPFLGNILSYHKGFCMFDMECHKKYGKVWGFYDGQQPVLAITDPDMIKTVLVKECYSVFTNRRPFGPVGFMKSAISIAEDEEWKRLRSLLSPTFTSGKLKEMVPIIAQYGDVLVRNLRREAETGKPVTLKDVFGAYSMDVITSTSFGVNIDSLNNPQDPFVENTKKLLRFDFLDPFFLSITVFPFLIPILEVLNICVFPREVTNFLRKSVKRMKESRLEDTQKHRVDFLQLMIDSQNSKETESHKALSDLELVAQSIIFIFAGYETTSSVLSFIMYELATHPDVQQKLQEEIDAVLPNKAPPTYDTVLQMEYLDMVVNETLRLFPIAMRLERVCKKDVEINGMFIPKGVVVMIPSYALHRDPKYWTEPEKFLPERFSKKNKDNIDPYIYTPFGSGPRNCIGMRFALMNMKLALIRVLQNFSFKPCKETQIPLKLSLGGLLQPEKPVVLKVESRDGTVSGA
# Experiment: Cytochrome panel assay with activity outcomes
# Details: recombinant CYP, pro-luciferin dealkylation, luminescence, p450-cyp3a4; series mostly up to 57.1 µM
# % is scaled to controls: 0 for no effect and ±100 for the full control effect.
SMILES,"activity, negative = inhibition",AC50
COc1ccc(Br)c2c1C[C@H](C(=O)O)CC2,-12.7% [at 11.4 µM] (inactive),–
O=[N+]([O-])c1ccc(C=Nc2ccc(Cl)cc2Cl)s1,–,inactive
CC(C)(C)c1nc(SCC(=O)Nc2ccc3c(c2)OCCO3)c2ccccc2n1,–,7.08 µM (active)
CC(C)C[C@H](NC(=O)[C@@H](O)[C@@H](N)Cc1ccccc1)C(=O)O,–,inactive
Cc1ccc(OCC(=O)NC2=NCCS2)cc1,-22.5% [at 11.4 µM] (inactive),–
c1cc(NNc2cccc(-c3nn[nH]n3)c2)cc(-c2nn[nH]n2)c1,-11.1% [at 11.4 µM] (inactive),–
Cc1nc(NC(=O)c2ccccc2)sc1-c1csc(Nc2ccc(Cl)cc2)n1,3.11% [at 2.29 µM] (inactive),–
CSc1nc(Cl)cc(N(CCO)CCO)n1,–,inactive
CSc1nc(C)c2c(n1)N(c1ccc(C(F)(F)F)cc1)CC2,–,inactive
COCc1c(C(N)=O)nnn1-c1nonc1N,–,inactive
COc1ccc(C(C(=O)NC2CCCCC2)N(C(=O)Cc2c[nH]c3ccccc23)c2ccc(NC(C)=O)cc2)cc1OC (stereo unspecified),–,3.16 µM (active)
CC(=O)NCCNc1nc(-c2ccccc2C)nc2ccccc12,–,5.01 µM (active)
COc1ccc(CNc2nc3ccccc3n2Cc2ccccc2)cc1OC,–,3.98 µM (active)
Cc1ccc2nc(N3CCN(S(=O)(=O)c4ccc5c(c4)OCCO5)CC3)c(C#N)cc2c1,–,6.31 µM (active)
COC(=O)C(CC(C)C)NC(=O)C(N)Cc1ccccc1 (stereo not drawn) (H-Phe-Leu-OMe; configuration not given here),–,14.1 µM (active)
C1CCN(CC[C@@H]2CCCCN2)CC1,-2.6% [at 11.4 µM] (inactive),–
COCCn1c(=O)c(-c2cn(C)c3ccccc23)nc2cncnc21,–,3.16 µM (active)
N#Cc1cccc(-c2ccc3ncnc(NCc4cccs4)c3c2)c1,–,3.16 µM (active)
c1c[nH]c(CN2CCOCC2)n1,-23.7% [at 11.4 µM] (inactive),–

SMILES,"activity, negative = inhibition",AC50
NCCSCCC(=O)O,-1.66% [at 11.4 µM] (inactive),–
CCC(C(=O)c1ccccc1)N(C(=O)c1ccccc1Cl)N1C(=O)C2C3C=CC(C3)C2C1=O (stereo unspecified),–,0.891 µM (active)
COC(=O)N1CCC2(CCCN(Cc3cc(C(F)(F)F)cc(C(F)(F)F)c3)C2)CC1,–,inactive
O=C(O)C[C@H](Cc1ccccc1Cl)C(=O)O,-7.24% [at 11.4 µM] (inactive),–
C[C@]12CC[C@H]3c4ccc(O)cc4CC[C@@H]3[C@H]1C/C(=N/O)[C@H]2O,-4.59% [at 11.4 µM] (inactive),–
S=C(S)NCCN1CCNCC1,-13.6% [at 11.4 µM] (inactive),–
COc1ccc(-n2c(=O)c(-c3cccc(Cl)c3)nc3cncnc32)cc1,–,12.6 µM (active)
O=C(COC(=O)COc1ccccc1)Nc1ccc(OC(F)(F)F)cc1,–,inactive
O=C(NCc1ccccc1)C12CN(Cc3ccccc3)CC1C(c1cccc([N+](=O)[O-])c1)=NO2 (stereo unspecified),–,7.08 µM (active)
CC1Cc2ccccc2N1C(=O)Cn1c(=O)cc(O)c2ccccc21 (stereo unspecified),–,25.1 µM (active)
CC(C)c1cccc2c([Si](C)(C)C)c3c(nc12)-c1cccc(=O)n1C3,–,25.1 µM (active)
CCC/C=C(\CCC)C(NS(=O)(=O)c1ccc(C(F)(F)F)cc1)c1ccccc1 (stereo unspecified),–,10 µM (active)
O=C(Nc1cccnc1)C1COc2ccccc2O1 (stereo unspecified),–,inactive
COc1ccc(Cl)cc1NC(=O)C12CCC(C)(C(=O)O1)C2(C)C (stereo unspecified),–,15.8 µM (active)
NCC[C@H](O)C(=O)N[C@H]1C[C@@H](N)[C@@H](O[C@H]2O[C@@H](CN)[C@@H](O)[C@@H](O)[C@@H]2O)[C@@H](O)[C@@H]1O[C@H]1O[C@@H](CO)[C@@H](O)[C@@H](N)[C@@H]1O,–,inactive
COc1cccc(Cn2c(=O)c(-c3ccccc3)nc3cnc(OC)nc32)c1,–,7.94 µM (active)
Cc1ccc(OCC(O)Cn2c3ccccc3c3ccccc32)cc1 (stereo unspecified),–,17.8 µM (active)
C[C@@](N)(C(=O)O)c1ccc(S(=O)(=O)O)cc1,–,inactive
Cc1ccccc1C(C(=O)NCc1ccccc1)N(Cc1ccco1)C(=O)c1ccccn1 (stereo unspecified),–,3.16 µM (active)

SMILES,"activity, negative = inhibition",AC50
C=CCc1ccccc1OC[C@H](O)CNC(C)C,–,inactive
O=C(NC1CCCC1)c1cccnc1N1CCCCCC1,–,14.1 µM (active)
Cc1cc(C(C)(C)C)c(O)c(C)c1CC1=NCCN1,–,inactive
CCOC(=O)c1c(NC(=O)Cn2nc([N+](=O)[O-])c(Br)c2C)sc2c1CCC(C)C2 (stereo unspecified),-21.8% [at 2.29 µM] (inactive),–
COC(=O)C1C(=O)C2=C(CC1C)NC(=O)CC2c1cccc(C)c1 (stereo unspecified),–,14.1 µM (active)
C[C@](N)(COP(=O)(O)O)C(=O)O,–,inactive
O=C(CS(=O)c1cccc(Cl)c1)Nc1ccccc1Cl (stereo unspecified),–,14.1 µM (active)
COc1c(Cl)cc(Cl)cc1CNCCNCCO,–,inactive
CCC/C=C(\CCC)C(NC(=O)Cc1ccccc1)c1ccc(C(=O)OC)cc1 (stereo unspecified),–,3.98 µM (active)
CS(=O)(=O)Nc1cccc(-c2cc(NCc3ccccc3)ncn2)c1,–,15.8 µM (active)
CN(C)CCO[C@@H](c1ccc(Cl)cc1)c1ccccn1,2.09% [at 25.6 µM] (inactive),–
Cc1cc(NC(=O)CSc2nnc(-c3ccccc3)n2Cc2ccco2)no1,–,15.8 µM (active)
CN(NC(=O)NN)c1ncc(C(F)(F)F)cc1Cl,–,14.1 µM (active)
CO/N=C(/C)CCC(=O)OC[C@@H]1O[C@H](C#Cc2ccccc2)C=C[C@@H]1Oc1ccc(C)cc1,–,3.98 µM (active)
O=c1c(-c2cccs2)nc2cnc(N3CCNCC3)nc2n1C1CC1,–,6.31 µM (active)
COc1cc([C@@H](O)CO)ccc1OS(=O)(=O)O,–,inactive
CN(C)Cc1ccccc1-c1cc(NCc2ccccc2)ncn1,–,inactive
COc1ccc(-c2nnc3n2N=C(C)CS3)cc1,–,inactive
